In PubChem BioAssay:
A number with no mark means an inactive call. The rule behind the calls is not given here.

What follows are compounds tested against Pantothenate synthetase (Mycobacterium tuberculosis (strain ATCC 25618 / H37Rv)) (UniProt P9WIL5) (assay: Coupled enzyme confirmation of inhibitors against recombinant Mtb PanC (AID 375;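 note: 0% = full reaction with vehicle and 100% = no enzyme background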)). Conditions: coupled enzyme assay; at 10 µM, hits give high values.
Pantothenate synthetase (Mycobacterium tuberculosis (strain ATCC 25618 / H37Rv)), sequence (P9WIL5 whole entry, looked up): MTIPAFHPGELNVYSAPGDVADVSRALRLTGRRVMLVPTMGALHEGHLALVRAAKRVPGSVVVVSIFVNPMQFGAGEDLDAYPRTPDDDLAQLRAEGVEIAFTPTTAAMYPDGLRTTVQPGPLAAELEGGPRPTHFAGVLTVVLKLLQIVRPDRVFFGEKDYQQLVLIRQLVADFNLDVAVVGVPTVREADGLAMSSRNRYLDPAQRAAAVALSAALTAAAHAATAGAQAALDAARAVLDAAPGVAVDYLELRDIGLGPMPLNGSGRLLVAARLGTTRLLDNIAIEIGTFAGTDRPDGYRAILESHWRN
With `CC1(C)NC(=O)N(CC(O)CN(Cc2ccccc2)Cc2ccccc2)C1=O` (configuration not stated) the inhibition was 0%.
`COc1ccc(-c2nnc3ccc(SC(C(C)=O)C(C)=O)nn23)cc1OC` gave an inhibition of 2%.
For `CCOc1ccc(NC(=O)CSc2nc3cccnc3n2CC)cc1`, the inhibition was 0%.
Work on `Cc1ccc(-c2c3c(=O)n(C)c(=O)n(C)c3cn2CCCN2CCOCC2)cc1` yielded an inhibition of 9%.
Work on `CCc1ccc(NC(=O)CS(=O)CC(=O)NCC2OCCc3ccccc32)cc1` (configuration not stated) yielded an inhibition of 0%.
For `CC1CCN(CCn2c(=S)[nH]c3ncccc3c2=O)CC1`, the inhibition was 0%.
`CCOC(=O)c1c(NC(=O)c2ccn(CC)n2)sc2c1CCCC2` was tested, and the inhibition was 3%.
Work on `NC(=O)C1CCN(C(=O)c2cc3n(n2)C(C(F)(F)F)CC(c2ccco2)N3)CC1` (configuration not stated) yielded an inhibition of 0%.
Compound `Cc1ccc(S(=O)(=O)N2CCN(S(C)(=O)=O)C2c2ccccc2)cc1` (configuration not stated) has an inhibition of 0%.
`COc1ccc2cnn(-c3ccccc3)c(=O)c2c1OC` showed an inhibition of 6%.
Work on `CCC(C(=O)Nc1ccccc1C(=O)N1CCCC1)N1C(=O)c2ccccc2C1=O` (configuration not stated) yielded an inhibition of 6%.
`Nc1scc(-c2ccncc2)c1Cl` showed an inhibition of 7%.
`CC1=C(C(=O)N2CCOCC2)C(c2ccsc2)C2=C(CCCC2=O)N1` (configuration not stated) gave an inhibition of 0%.
In the case of `COC(=O)CSc1nnc(-c2cccs2)n1-c1ccc(Cl)cc1`, the inhibition is reported as 4%.
`CN(C)S(=O)(=O)n1cnc(-c2ccccc2)c1-c1ccccc1` gave an inhibition of 4%.
`COCCn1nnnc1CN1CCC(Cc2ccccc2)CC1` was tested, and the inhibition was 0%.
With `Cc1ccc2oc(=O)c3cnn(CC(=O)NCCC(C)C)c3c2c1` the inhibition was 0%.
